Experiment [1] deals with T1, MAP kinase-activated protein kinase 5 (Homo sapiens) (UniProt Q8IW41).
T1 sequence (whole entry): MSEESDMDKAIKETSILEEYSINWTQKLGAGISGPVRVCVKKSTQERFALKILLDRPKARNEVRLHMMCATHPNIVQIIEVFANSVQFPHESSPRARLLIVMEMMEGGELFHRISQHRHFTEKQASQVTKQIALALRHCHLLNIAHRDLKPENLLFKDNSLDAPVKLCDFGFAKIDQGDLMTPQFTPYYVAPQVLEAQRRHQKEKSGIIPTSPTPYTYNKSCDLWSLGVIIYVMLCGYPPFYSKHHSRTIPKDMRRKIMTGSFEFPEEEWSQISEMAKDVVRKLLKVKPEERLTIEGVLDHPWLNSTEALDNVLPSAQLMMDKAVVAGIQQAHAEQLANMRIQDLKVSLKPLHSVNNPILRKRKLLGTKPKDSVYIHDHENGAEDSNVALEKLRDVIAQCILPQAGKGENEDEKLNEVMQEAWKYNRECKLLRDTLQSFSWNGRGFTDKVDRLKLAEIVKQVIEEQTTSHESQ
The settings on record: at 1 µM.

The target of experiment [2] is T1, MAP kinase-activated protein kinase 5 (Homo sapiens). The settings on record: at 10 µM.
In experiment [3] the target is Serine/threonine-protein kinase N2 (Homo sapiens) (UniProt Q16513). The settings on record: at 1 µM.
Chain of Serine/threonine-protein kinase N2 (Homo sapiens) (Q16513 whole entry, looked up): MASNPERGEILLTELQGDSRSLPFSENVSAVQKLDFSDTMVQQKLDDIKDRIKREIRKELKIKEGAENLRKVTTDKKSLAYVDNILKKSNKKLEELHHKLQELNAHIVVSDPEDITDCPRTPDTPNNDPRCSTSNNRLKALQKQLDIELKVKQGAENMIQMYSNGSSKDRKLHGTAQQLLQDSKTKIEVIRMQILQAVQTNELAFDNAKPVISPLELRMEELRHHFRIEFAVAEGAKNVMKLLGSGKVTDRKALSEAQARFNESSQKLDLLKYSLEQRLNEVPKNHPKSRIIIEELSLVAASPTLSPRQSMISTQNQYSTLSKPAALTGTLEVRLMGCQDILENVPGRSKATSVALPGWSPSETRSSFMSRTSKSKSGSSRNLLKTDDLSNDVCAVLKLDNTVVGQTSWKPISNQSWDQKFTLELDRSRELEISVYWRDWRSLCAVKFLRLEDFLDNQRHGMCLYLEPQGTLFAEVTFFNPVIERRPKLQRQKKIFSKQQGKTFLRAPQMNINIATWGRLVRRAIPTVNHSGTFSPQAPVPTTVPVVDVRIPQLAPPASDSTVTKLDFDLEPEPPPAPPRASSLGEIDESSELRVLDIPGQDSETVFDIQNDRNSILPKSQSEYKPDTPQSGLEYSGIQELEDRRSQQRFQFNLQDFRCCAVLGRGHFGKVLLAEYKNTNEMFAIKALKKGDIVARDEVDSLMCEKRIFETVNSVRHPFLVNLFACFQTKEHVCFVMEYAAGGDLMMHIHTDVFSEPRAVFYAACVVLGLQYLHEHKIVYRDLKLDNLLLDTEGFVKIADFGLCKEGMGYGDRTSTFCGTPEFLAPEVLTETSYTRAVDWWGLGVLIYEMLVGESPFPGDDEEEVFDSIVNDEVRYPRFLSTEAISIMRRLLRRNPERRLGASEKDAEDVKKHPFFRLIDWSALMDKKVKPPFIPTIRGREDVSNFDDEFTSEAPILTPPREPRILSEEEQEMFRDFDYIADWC
For experiment [4] the target is unchanged. To be noted: at 10 µM.
Experiment [5] has as its target Tyrosine-protein kinase FRK (Homo sapiens) (UniProt P42685). The settings on record: at 1 µM.
Experiment [6] shares this target. The settings on record: at 10 µM.
Experiment [7] addresses T2, Phosphorylase b kinase gamma catalytic chain, liver/testis isoform (Homo sapiens) (UniProt P15735).
T2 sequence (whole entry): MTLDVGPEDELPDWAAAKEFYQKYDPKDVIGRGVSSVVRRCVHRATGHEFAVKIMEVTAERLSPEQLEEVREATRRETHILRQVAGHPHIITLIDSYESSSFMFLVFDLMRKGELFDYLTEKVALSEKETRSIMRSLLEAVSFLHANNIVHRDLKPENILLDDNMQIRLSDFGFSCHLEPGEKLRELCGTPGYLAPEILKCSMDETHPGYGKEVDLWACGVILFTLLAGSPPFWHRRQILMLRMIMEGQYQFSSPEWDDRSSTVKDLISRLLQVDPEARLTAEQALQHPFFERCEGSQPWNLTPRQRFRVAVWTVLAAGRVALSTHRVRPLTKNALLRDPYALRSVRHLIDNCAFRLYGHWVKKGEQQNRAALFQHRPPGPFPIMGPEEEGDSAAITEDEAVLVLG
The settings on record: at 1 µM.

Experiment [8] deals with T2, Phosphorylase b kinase gamma catalytic chain, liver/testis isoform (Homo sapiens). To be noted: at 10 µM.
In experiment [9] the target is Serine/threonine-protein kinase pim-1 (Homo sapiens) (UniProt P11309). The settings on record: at 1 µM.
Chain of Serine/threonine-protein kinase pim-1 (Homo sapiens) (P11309 whole entry, looked up): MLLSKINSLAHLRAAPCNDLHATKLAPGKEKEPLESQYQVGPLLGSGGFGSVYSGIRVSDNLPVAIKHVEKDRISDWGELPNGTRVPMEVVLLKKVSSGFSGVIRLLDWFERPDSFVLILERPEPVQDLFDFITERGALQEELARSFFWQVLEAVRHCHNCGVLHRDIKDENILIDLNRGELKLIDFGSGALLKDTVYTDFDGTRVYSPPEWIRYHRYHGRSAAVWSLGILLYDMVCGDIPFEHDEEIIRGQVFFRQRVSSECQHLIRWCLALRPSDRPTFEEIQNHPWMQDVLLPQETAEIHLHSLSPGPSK
For experiment [10] the target is unchanged. To be noted: at 10 µM.
Experiment [11] concerns the target Serine/threonine-protein kinase pim-3 (Homo sapiens) (UniProt Q86V86). The settings on record: at 1 µM.
Experiment [12] has the same target. The settings on record: at 10 µM.
Experiment [13] addresses Serine/threonine-protein kinase PLK1 (Homo sapiens) (UniProt P53350). To be noted: at 1 µM.
The target is the same in experiment [14]. The settings on record: at 10 µM.
Experiment [15] deals with T3, cGMP-dependent protein kinase 1 (Homo sapiens) (UniProt Q13976).
T3 sequence (whole entry): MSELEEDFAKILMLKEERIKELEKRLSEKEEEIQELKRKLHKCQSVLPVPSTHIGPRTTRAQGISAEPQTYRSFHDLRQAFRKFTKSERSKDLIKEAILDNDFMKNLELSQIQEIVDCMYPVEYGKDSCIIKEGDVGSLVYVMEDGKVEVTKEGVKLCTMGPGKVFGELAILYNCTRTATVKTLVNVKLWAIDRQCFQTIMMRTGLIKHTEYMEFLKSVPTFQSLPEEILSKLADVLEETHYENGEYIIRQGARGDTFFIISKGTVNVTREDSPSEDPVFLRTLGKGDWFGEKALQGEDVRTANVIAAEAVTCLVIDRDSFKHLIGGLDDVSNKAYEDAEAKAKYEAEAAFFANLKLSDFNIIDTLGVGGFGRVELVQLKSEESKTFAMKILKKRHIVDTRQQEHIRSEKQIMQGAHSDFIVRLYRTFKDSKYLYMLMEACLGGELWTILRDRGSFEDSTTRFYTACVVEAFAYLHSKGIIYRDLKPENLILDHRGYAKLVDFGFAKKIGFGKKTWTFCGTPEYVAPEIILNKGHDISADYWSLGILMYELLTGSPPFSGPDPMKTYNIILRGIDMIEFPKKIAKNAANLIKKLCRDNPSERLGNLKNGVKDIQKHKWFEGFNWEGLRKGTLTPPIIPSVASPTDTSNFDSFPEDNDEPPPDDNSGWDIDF
To be noted: at 1 µM.

The target of experiment [16] is T3, cGMP-dependent protein kinase 1 (Homo sapiens). To be noted: at 10 µM.
Experiment [17] deals with Serine/threonine-protein kinase pim-2 (Homo sapiens) (UniProt Q9P1W9). The settings on record: at 1 µM.
Chain of Serine/threonine-protein kinase pim-2 (Homo sapiens) (Q9P1W9 whole entry, looked up): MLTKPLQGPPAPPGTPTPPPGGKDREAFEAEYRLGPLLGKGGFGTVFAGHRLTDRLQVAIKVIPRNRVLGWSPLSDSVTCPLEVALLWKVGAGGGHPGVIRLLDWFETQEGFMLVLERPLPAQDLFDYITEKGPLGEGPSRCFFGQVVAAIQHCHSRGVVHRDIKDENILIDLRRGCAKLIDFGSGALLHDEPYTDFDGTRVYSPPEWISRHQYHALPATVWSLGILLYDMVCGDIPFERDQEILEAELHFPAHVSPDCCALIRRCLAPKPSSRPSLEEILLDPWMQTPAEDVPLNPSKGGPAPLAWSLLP
Experiment [18] shares this target. The settings on record: at 10 µM.
The target in experiment [19] is T3, cGMP-dependent protein kinase 1 (Homo sapiens). To be noted: at 1 µM. The source holds these as a separate data set.
The target is the same in experiment [20]. To be noted: at 10 µM. This is another data set of the same source.

Chain of Serine/threonine-protein kinase PLK1 (Homo sapiens) (P53350 whole entry): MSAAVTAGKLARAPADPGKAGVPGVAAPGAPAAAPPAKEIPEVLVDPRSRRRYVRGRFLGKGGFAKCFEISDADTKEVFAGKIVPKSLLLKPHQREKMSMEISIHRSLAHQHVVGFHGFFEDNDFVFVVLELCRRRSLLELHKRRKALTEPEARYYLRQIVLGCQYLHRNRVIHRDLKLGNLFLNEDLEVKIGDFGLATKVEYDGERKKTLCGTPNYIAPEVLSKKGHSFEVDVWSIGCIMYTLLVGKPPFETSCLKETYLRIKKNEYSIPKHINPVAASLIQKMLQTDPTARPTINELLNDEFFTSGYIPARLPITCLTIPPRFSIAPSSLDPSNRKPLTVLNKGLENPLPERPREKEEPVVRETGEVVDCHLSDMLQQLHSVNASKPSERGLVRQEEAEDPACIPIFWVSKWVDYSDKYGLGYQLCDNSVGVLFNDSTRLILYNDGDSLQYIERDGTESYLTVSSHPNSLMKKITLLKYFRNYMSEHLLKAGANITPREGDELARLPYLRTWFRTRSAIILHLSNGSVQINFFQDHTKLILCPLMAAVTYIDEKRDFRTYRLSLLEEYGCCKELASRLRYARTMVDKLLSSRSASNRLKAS
Chain of Tyrosine-protein kinase FRK (Homo sapiens) (P42685 whole entry): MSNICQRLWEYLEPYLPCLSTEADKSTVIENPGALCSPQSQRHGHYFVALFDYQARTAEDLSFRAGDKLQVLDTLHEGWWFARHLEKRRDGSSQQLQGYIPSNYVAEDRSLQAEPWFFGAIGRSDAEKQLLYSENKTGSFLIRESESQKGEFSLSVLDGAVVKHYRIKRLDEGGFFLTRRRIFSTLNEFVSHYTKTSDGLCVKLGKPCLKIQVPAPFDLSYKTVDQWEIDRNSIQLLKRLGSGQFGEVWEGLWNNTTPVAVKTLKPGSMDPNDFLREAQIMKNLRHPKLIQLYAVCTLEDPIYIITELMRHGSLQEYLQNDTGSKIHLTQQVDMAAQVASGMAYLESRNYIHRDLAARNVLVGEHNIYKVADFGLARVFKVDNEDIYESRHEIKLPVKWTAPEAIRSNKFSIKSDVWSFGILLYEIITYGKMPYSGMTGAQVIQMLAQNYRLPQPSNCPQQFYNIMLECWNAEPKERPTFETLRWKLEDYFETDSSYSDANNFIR

As to `c1ccc(-c2n[nH]cc2-c2ccnc3ccccc23)nc1`, the residual activity in experiment [1] turned out to be 73%; in experiment [2], 90%; in experiment [3], 89%; in [4], 103%; in experiment [5] it was 84%; in [6] it was 25%. The residual activity in experiment [7] worked out at 95%; in [8], 102%; in [9] it was 96%; in experiment [10] it was 85%; in experiment [11] it was 99%; in experiment [12] it was 100%. For the same compound, the results for the residual activity in [13] and in experiment [14] were 80% and 72%, respectively.
`N#Cc1cnc2cnc(NCc3cccnc3)cc2c1Nc1ccc(F)c(Cl)c1`: the residual activity was 4% in [15]; 9% in experiment [16]; 78% in experiment [1]; 101% in experiment [2]; 4% in [3]; 3% in experiment [4]. Also, the residual activity was 28% in experiment [5]; 22% in experiment [6]; 3% in [7]; 2% in experiment [8]; 27% in [9]; 18% in [10]. For the same compound, the residual activity worked out at 84% in [17], 63% in experiment [18], 97% in experiment [11] and 94% in experiment [12].
As to `c1ccc(-c2n[nH]c3c2oc2ccccc23)cc1`, the residual activity in [15] was 99%; in experiment [16], 100%; in [19], 75%; in experiment [20] it was 93%; in experiment [1] it was 97%; in experiment [2], 58%. The residual activity amounted to 85% in experiment [9]; 84% in experiment [10]; 83% in [17]; 123% in experiment [18]; 92% in experiment [11]; 90% in experiment [12]. Besides, the residual activity came out at 85% in experiment [13] and 67% in [14].
Take `COc1cccc(-c2cc(=O)c3ccccc3o2)c1N`: the residual activity in experiment [15] came to 95%; in experiment [16], 89%; in experiment [19] it was 114%; in experiment [20] it was 102%; in [1] it was 125%; in experiment [2], 108%. Also, the residual activity in experiment [3] was determined as 94%; in [4], 90%; in experiment [5] it was 93%; in experiment [6], 86%; in experiment [7] it was 113%; in experiment [8], 117%. Also, the residual activity in experiment [9] is 82%; in experiment [10], 58%; in experiment [17], 126%; in [18], 102%; in experiment [11] it was 89%; in [12] it was 91%. The residual activity in experiment [13] came out at 81%; in experiment [14], 102%.
For the compound `Nc1cccc(-c2cc3c(Oc4cccc(O)c4)ncnc3[nH]2)c1`, the residual activity in experiment [20] was determined as 91%; in [1] it was 100%; in experiment [2] it was 71%; in experiment [3], 98%; in experiment [4] it was 67%; in [5] it was 1%. The residual activity was 0% in experiment [6]; 120% in experiment [7]; 91% in experiment [8]; 75% in experiment [9]; 34% in experiment [10]; 118% in experiment [17]. Further, the residual activity in [18] came out at 84%; in experiment [11], 86%; in experiment [12] it was 91%; in experiment [13], 78%; in [14] it was 83%.
With `NC(=O)c1ccc2[nH]c(-c3ccc(Oc4ccc(Cl)cc4)cc3)nc2c1`, the residual activity amounted to 99% in experiment [15]; 105% in experiment [16]; 105% in [19]; 77% in experiment [20]; 91% in experiment [1]; 67% in experiment [2]. Moreover, the residual activity in [3] came to 101%; in experiment [4] it was 90%; in experiment [5] it was 94%; in experiment [6] it was 106%; in experiment [7] it was 89%; in experiment [8], 80%. Besides, the residual activity turned out to be 121% in experiment [9]; 116% in experiment [10]; 108% in experiment [17]; 119% in experiment [18]; 83% in [11]; 83% in [12]. Also, the residual activity was 75% in experiment [13] and 69% in [14].
Regarding `Cc1cc2ncc(-c3ccccc3)nc2cc1C`, the residual activity in [15] is 110%; in experiment [16], 130%; in experiment [19], 83%; in experiment [20] it was 94%; in experiment [1], 101%; in experiment [2], 73%. Besides, the residual activity in experiment [3] worked out at 102%; in experiment [4], 107%; in experiment [5], 105%; in experiment [6], 88%; in experiment [7] it was 94%; in [8] it was 101%. In addition, the residual activity in experiment [9] was determined as 97%; in experiment [10] it was 84%; in experiment [17] it was 126%; in experiment [11], 100%; in experiment [12], 96%; in [13], 81%. For the same compound, the residual activity in [14] was 75%.
Consider `Nc1n[nH]c2nnc(-c3c(-c4ccccc4)nn4ccccc34)cc12`, for which the residual activity in experiment [15] worked out at 95%; in experiment [16], 104%; in [19] it was 92%; in experiment [20], 76%; in experiment [1] it was 104%; in [2], 101%. The residual activity was 91% in [3]; 76% in experiment [4]; 99% in experiment [5]; 46% in experiment [6]; 104% in experiment [7]; 98% in experiment [8]. Besides, the residual activity was found to be 98% in [9]; 85% in [10]; 123% in [17]; 74% in experiment [18]; 88% in experiment [11]; 83% in experiment [12]. The residual activity stood at 78% in [13] and 92% in experiment [14].

The values are drawn from ChEMBL document CHEMBL2218924, “A broad activity screen in support of a chemogenomic map for kinase signalling research and drug discovery” (Biochem J, 2013).
